# Source: PubChem BioAssay
# Jurkat NFkB inh = inhibitors of induced NF-kB luciferase reporter, primary screen, TCR NF-kB activation inhibitor project, cell-based, luminescence, uHTS. AID 435003, 2010. Jurkat, PMA/ionomycin-induced NF-kB luciferase reporter. inhibition, % at 4 µM. actives 0.53% (n = 330,000); in the data active means inhibition above about 50%
# Beta cell apopt = inhibitors of cytokine-induced beta cell apoptosis, primary screen, luminescence. INS-1E cytokine-induced death, ATP luminescence, 48 h; percent of positive-control rescue, neutral wells zero. protection from apoptosis, % (concentration not given with the values). actives 0.8% (n = 300,000). AID 435005, 2010;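 active means Every replicate reaches about 75%, or at least half do and their mean reaches it too, limit read from the data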;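 further: 0% = cytokine-treated negative control wells and 100% = positive control rescue; higher means more ATP so stronger rescue from cytokine killing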
# CSC inhib = cancer stem cell viability inhibitors, primary screen, luminescence | cancer stem cell-like cells viability | inhibition, % at 7.5 µM | actives 1.1% (n = 300,000) | AID 2717, 2010; in the data active means inhibition above about 75%; tested in HMLE shEcad cells
# Gli-Sufu block = Gli-Sufu pathway antagonists, primary screen, luciferase luminescence, Sufu-KO-LIGHT cells, uHTS | inhibition, % at 5 µM | actives 0.74% (n = 340,000) | Sufu-KO-LIGHT fibroblasts, Gli luciferase reporter luminescence;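 active means inhibition above about 55%, limit read from the data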;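 further: 0% = DMSO-treated cells and 100% = wells with medium but no cells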
# Mdm2-MdmX inh = inhibitors of human Mdm2-MdmX association, primary screen, cell-based, luminescence, split luciferase, SaOS-2, uHTS. Protein Mdm4 (Homo sapiens) + E3 ubiquitin-protein ligase Mdm2 (Homo sapiens), …. SaOS-2 split-luciferase Mdm2/MdmX complementation. inhibition, % at 8 µM. actives 3% (n = 330,000). AID 485346, 2010;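 active means inhibition of at least 50% at 8 µM in the primary screen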
# Target sequence (O15151 whole entry, looked up): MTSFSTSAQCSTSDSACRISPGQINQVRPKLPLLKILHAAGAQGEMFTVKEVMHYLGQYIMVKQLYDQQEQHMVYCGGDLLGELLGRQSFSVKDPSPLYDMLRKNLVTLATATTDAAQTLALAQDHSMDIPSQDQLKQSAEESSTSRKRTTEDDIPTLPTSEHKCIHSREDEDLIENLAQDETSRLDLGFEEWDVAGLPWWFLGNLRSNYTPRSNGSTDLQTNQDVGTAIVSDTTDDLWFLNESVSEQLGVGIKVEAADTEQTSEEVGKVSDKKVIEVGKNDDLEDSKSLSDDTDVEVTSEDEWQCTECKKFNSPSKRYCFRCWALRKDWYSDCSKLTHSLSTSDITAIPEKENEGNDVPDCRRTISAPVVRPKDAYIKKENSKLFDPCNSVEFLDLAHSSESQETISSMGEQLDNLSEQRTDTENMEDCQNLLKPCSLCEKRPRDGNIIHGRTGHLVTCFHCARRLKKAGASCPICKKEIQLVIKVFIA
# Target sequence (Q00987 whole entry, looked up): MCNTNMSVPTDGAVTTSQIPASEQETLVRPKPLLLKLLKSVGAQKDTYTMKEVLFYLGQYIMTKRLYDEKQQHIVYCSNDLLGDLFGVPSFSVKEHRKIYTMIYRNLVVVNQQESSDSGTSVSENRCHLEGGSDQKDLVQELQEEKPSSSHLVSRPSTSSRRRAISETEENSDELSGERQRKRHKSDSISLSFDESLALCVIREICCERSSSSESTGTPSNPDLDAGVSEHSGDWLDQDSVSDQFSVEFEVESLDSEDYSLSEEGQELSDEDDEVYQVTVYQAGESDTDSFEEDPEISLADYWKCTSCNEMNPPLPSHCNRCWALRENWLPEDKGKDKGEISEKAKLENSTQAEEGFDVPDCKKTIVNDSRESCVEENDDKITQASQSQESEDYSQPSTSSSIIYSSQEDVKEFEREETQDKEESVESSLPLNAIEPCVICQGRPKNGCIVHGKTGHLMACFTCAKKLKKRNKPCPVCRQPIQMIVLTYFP
# 697 NFkB inh = inhibitors of PMA/ionomycin-induced NF-kB reporter, 697 cells, primary screen, B-cell NF-kB inhibitor project, cell-based, luminescence, uHTS; 697 B-cell NF-kB luciferase reporter, 16 h; inhibition, % at 4 µM; actives 0.33% (n = 330,000); in the data active means inhibition above about 35%
# The depositor's hits bear a star; nt = not tested or not shown. Most compounds without a hit are left out; they make up all but 4.5% or so of the library.
SMILES,Jurkat NFkB inh,Beta cell apopt,CSC inhib,Gli-Sufu block,Mdm2-MdmX inh,697 NFkB inh
CN1CCN(Cc2nc3ccccc3c(=O)n2Cc2nc(-c3ccc4ccccc4c3)cs2)CC1,nt,-2.9,99.3*,8.1,nt,nt
O=[N+]([O-])c1cccc(-c2csc(N/N=C/c3cccc(O)c3)n2)c1,-18.6,3.5,87.0*,17.9,31.8,-15.1
O=C1c2ccccc2-n2c1nc1ccccc1c2=O,14.7,8.0,31.1,-7.5,13.4,-28.6
N#Cc1ccc(-c2ccc(Cl)cc2)nc1SCC(=O)c1cccc(Cl)c1,-12.3,90.8*,10.3,11.1,31.3,3.7
Cc1ccsc1/C=C/c1ccc2cccc(O)c2n1,-148.3,21.8,92.1*,10.6,-41.9,-144.5
O=C(CNc1cccc([N+](=O)[O-])c1)N/N=C/c1ccc([N+](=O)[O-])o1,24.9,92.9*,-0.1,1.1,3.2,-2.4
COc1ccc(C(=O)N2CCCC(N3CCN(c4ccccc4F)CC3)C2)c(OC)n1 (centres undefined),-8.4,nt,-8.6,-3.8,9.5,-14.5
CCOc1cccc(C(=O)Nc2cccc(C(C)=O)c2)c1,-27.4,-14.2,-12.6,-34.7,-0.6,-11.1
COc1cccc(N(C(=O)CCl)C(C(=O)NCCc2ccccc2)c2cccs2)c1 (centres undefined),nt,2.0,67.5,92.8*,nt,nt
CCOC(=O)C1C(=O)NC(C(=O)OCC)(C(=O)OCC)C1CC (centres undefined),nt,nt,nt,2.8,nt,nt
CCN(c1ccccc1)c1nc(C#N)nc(N(CC)c2ccccc2)n1,8.7,-3.3,89.7*,1.9,36.7,13.5
CSc1nc2ccc(NC(=O)c3ccccn3)cc2s1,-106.6,2.4,45.8,26.3,-100.9,-239.1
O=C(COC(=O)CCN1C(=O)C2CC=CCC2C1=O)Nc1ccc([N+](=O)[O-])cc1 (centres undefined),-4.1,-5.1,-4.6,-4.4,3.7,7.3
O=C(c1ccsc1)N1CCCC(N2CCOCC2)C1 (centres undefined),13.7,-2.0,-12.3,-11.7,18.3,11.1
C[C@H]1[C@H](C)CC[C@]2(C)CC[C@]3(C)C(=CC[C@@H]4[C@@]5(C)CC[C@@H](O)[C@](C)(C(=O)O)[C@@H]5CC[C@]43C)[C@H]12,nt,-4.4,76.5*,nt,nt,nt
O=C(NC(=S)N(CCO)Cc1ccccc1)c1ccc(F)cc1Cl,-2.6,-1.4,-14.8,6.1,-5.6,11.3
O=C(Cc1cccc2ccccc12)N/N=C/c1ccc2cccc(O)c2n1,1.5,1.5,48.1,-1.0,21.5,27.7
O=C1C(O)=CC(=C(c2ccccc2)c2ccccc2)c2ccccc21,nt,nt,nt,2.0,nt,nt
CC[n+]1c(/C=C2\Sc3ccccc3N2C)ccc2cccc(C)c21,nt,nt,nt,86.9*,nt,nt
COc1cc(/C=N/NC(=O)c2cccc(S(=O)(=O)N3CCCC3)c2)cc(OC)c1O,-0.4,3.9,-10.4,-5.6,-0.7,16.6
OCc1ccc2c(c1)c(-c1ccc3c(c1)OCCO3)c(-c1ccccc1)n2-c1ccccc1,22.7,5.0,92.2*,-5.5,29.0,-3.3
O=C(Nc1ccccc1)C1=C[C@@H](c2csc3ccccc23)C[C@@H](OCc2ccc(CO)cc2)O1,46.2,14.3,85.6*,12.5,31.8,14.8
Cc1coc2c(C)c3oc(=O)c(CCC(=O)N4CCC(C(=O)NCCCC(=O)O)(c5ccccc5)CC4)c(C)c3cc12,14.7,-6.4,-3.5,-6.8,-3.0,16.0
CC1(C)C(C=C(Cl)Cl)C1C(=O)Nc1ccc([N+](=O)[O-])cc1 (centres undefined),nt,96.2*,54.3,2.8,nt,nt
C#CCNC(=O)C1=C[C@H](c2csc3ccccc23)C[C@H](OCc2ccc(CO)cc2)O1,10.8,-3.3,-8.1,0.4,6.3,19.2
SMILES,Jurkat NFkB inh,Beta cell apopt,CSC inhib,Gli-Sufu block,Mdm2-MdmX inh,697 NFkB inh
O=C(Nc1cc(Cl)cc(Cl)c1)C(c1ccccc1)N1CCCCC1 (centres undefined),1.0,-0.4,19.6,1.8,11.5,8.9
CCN(CC)C(=O)c1cc([N+](=O)[O-])cc2c1-c1ccc([N+](=O)[O-])cc1C2=C(C#N)C#N,8.9,88.5*,40.2,7.5,24.9,22.2
CN(C(=O)CCS(=O)(=O)c1ccc2c(c1)oc(=O)n2C)C1CCCCC1,17.6,-3.8,-19.9,-24.7,12.3,-1.8
O=C(O)c1ccc(N=N/C(=N\Nc2ccc(C(=O)O)cc2)c2ccccc2)cc1,20.9,19.3,15.3,-25.6,5.5,-35.0
Cc1ccc(NS(=O)(=O)c2ccc(NC(=O)CN(c3cc([N+](=O)[O-])ccc3C)S(C)(=O)=O)cc2)c(C)c1,11.2,106.0*,-5.5,11.5,37.4,2.8
COc1ccc(CC(=O)NNC(=O)c2cnccn2)cc1,6.8,-7.9,1.4,-12.2,5.6,9.9
O=C(N/N=C/c1ccc(O)cc1)c1cc(C23CC4CC(CC(C4)C2)C3)[nH]n1,-8.9,1.0,79.5*,-4.3,-12.6,13.1
CCN(C[C@H]1N[C@@](CC)(C(=O)OC)[C@H]2C(=O)N(Cc3ccccc3)C(=O)[C@@H]12)C(=O)Nc1ccc(C)cc1,-0.7,nt,nt,4.4,19.0,-2.5
OC(CNC1CCCCC1)COCCOc1ccc(Br)cc1 (centres undefined),0.9,106.3*,58.5,25.6,30.3,7.1
c1ccc(-c2nc3nonc3nc2-c2ccccc2)cc1,6.9,135.2*,5.6,39.5,49.3,9.7
Cc1nc(C2CCC3C4CCC5=CC(=O)CC[C@]5(C)C4CC[C@]23C)cs1 (some centres undefined),49.9,101.3*,86.2*,nt,39.0,1.5
CCOC(=O)c1c(NC(=O)/C=C/C(=O)O)sc(C)c1-c1ccc(Cl)cc1,10.9,7.5,75.2*,-12.0,13.3,20.1
Cc1ccc(NC2=C(N3CCCCC3)C(=O)c3ccccc3C2=O)cc1,-0.8,76.2*,-1.5,15.2,35.0,2.8
COc1ccc(Br)cc1C(=O)Nc1cccc(-c2nnc(-c3ccco3)o2)c1,-25.2,16.3,26.1,71.0*,24.6,-20.3
O=C(CCCCC(=O)Nc1ccc(F)cc1F)Nc1ccc(F)cc1F,10.7,133.3*,7.8,-2.3,17.4,-5.2
CC[C@H](C)[C@H]1CNC(=O)C(=O)N1CC1CCN(CCc2ccccc2)CC1,nt,nt,nt,-11.6,nt,nt
COC(=O)c1ccc(NC(=O)c2cc(-c3ccccn3)nc3ccccc23)cc1,0.0,-5.0,-7.6,-12.0,26.2,4.3
O=C1C(C2=NC(c3ccccn3)C3C(=O)N(c4ccc(OC(F)(F)F)cc4)C(=O)C23)=C(O)c2ccccc21 (centres undefined),10.6,80.8*,30.4,4.6,13.9,18.2
O=C(NCc1cccnc1)c1ccc(COc2ccccc2Br)cc1,-21.8,18.7,29.4,24.7,10.6,-18.7
N#CC(=C(O)COC(=O)c1ccc2c(c1)OCCO2)c1nc2ccccc2[nH]1,nt,nt,nt,2.7,nt,nt
CN(C)c1ccc(/C=C/c2nc3ccccc3c(=O)[nH]2)cc1,-52.5,32.9,83.6*,-105.9,-48.5,-124.4
